Giardia kill – Small Molecules that selectively kill Giardia lamblia: qHTS; hit rate 0.15% among 340,000; activity change, % at 7.66 µM, hits read low; Giardia lamblia trophozoite viability; in the data active means activity change below about -80%; inconclusive means between about -30% and that limit;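 further: parasites exposed to compound for two days anaerobically before the ATP read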
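Luminescent ATP signal served as the viability read-out, measured 15-30 min after adding ATP detection reagent to trophozoites that had been incubated with compounds for 48 hrs at 37 deg C anaerobically at 100 cells/well.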
TDP1 block – qHTS Assay for Inhibitors of Tyrosyl-DNA Phosphodiesterase (TDP1); Tyrosyl-DNA phosphodiesterase 1 (Homo sapiens), Q9NUW8; recombinant TDP1, AlphaScreen DNA substrate cleavage; Potency, µM (titrated, usually from 130 µM), inactives show at the top dose activity change, negative = inhibition, usual class: inhibitors; hit rate 0.28% among 350,000; further: potency means the concentration at half of the fitted maximal effect; nearly all actives have a fitted effect of over 40% in size
Target sequence (Q9NUW8 whole entry, looked up): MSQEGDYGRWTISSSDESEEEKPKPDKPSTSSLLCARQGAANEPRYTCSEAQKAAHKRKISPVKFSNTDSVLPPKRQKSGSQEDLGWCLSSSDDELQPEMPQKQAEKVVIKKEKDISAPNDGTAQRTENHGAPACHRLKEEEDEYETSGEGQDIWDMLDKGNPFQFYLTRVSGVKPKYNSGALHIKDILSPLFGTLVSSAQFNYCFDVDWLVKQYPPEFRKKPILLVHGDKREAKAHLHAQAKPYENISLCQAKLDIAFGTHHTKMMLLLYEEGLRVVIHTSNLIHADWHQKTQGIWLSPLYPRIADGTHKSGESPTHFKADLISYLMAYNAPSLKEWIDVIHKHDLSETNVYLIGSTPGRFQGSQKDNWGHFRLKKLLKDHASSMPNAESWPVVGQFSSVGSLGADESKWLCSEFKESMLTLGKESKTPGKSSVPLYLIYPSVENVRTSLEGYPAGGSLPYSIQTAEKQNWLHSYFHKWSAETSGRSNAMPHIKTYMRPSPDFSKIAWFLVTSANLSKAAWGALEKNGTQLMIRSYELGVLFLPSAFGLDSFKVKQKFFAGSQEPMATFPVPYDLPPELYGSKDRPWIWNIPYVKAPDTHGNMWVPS
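Tdp1 1 nM final; 15 min RT w/ cpd; substrate 15 nM, 5 min; beads 10 ug/ml, 10 min; AlphaScreen read. Neg ctrl: no enzyme.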
TDP1 cell CPT – qHTS for Inhibitors of human tyrosyl-DNA phosphodiesterase 1 (TDP1): qHTS in cells in presence of CPT; hit rate 12% among 420,000; AID 686979, 2013; chicken DT40 Tdp1-/-;hTDP1 cells + 20 nM CPT, ATP luminescence, 48 h; Potency, µM (highest dose often 46.2 µM), for inactives: at the top dose activity change, negative = growth inhibition, most hits filed as inhibitors; further: potency means the concentration at half of the fitted maximal effect; nearly all actives have a fitted effect of over 55% in size
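Cell growth measured by CellTiter-Glo luminescence after a minimum 48 h, 37 C compound exposure with 20 nM CPT in Tdp1-knockout DT40 cells stably expressing hTDP1, seeded 400/well; qHTS titration format.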
ELG1 DNA repair – qHTS screen for small molecules that inhibit ELG1-dependent DNA repair in human embryonic kidney (HEK293T) cells expressing luciferase-tagged ELG1 | HEK293T ELG1-luciferase reporter, luminescence, 16 h; DNA damage induced by 5-fluorouridine | Potency, µM (series often up to 46.1 µM), without a hit: top-dose activity change, negative = inhibition, most hits filed as inhibitors | hit rate 2.3% among 330,000; further: potency means the concentration at half of the fitted maximal effect; nearly all actives have a fitted effect of over 55% in size
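Quantitative HTS, concentration-response format. 2,000 cells/well co-treated with 5-fluorouridine and compound, 16 hr in 5% CO2 at 37 °C; ONE-Glo luminescence read after 30 min.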
IL1B secr inh – qHTS for Inhibitors of Inflammasome Signaling: IL-1-beta AlphaLISA Primary Screen; hit rate 4.7% among 360,000; activity change, % at 57.5 µM; THP-1 LPS/ATP IL-1B secretion, AlphaLISA, 16 h; stronger effect = lower value; in the data active means activity change below about -50%; inconclusive means mostly about -30% to -49%
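Secreted IL-1B measured by AlphaLISA bead assay after 16 h compound exposure of THP-1 cells; compounds (final up to 57.5 uM) added 1 h before LPS (250 ng/mL) and ATP (1.25 mM) stimulation; lower signal means less secretion.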
TDP1 cell noCPT – qHTS for Inhibitors of human tyrosyl-DNA phosphodiesterase 1 (TDP1): qHTS in cells in absence of CPT | DT40 Tdp1-/- hTDP1 cells, no CPT, ATP luminescence, 48 h | Potency, µM (highest dose often 46.2 µM), for inactives: at the top dose activity change, negative = growth inhibition, hits mostly inhibitors | hit rate 15% among 420,000; further: potency means the concentration at half of the fitted maximal effect; nearly all actives have a fitted effect of over 55% in size
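Chicken DT40 Tdp1-/- cells complemented with human TDP1, screened without camptothecin (DMSO vehicle only), 400 cells/well. Compounds pin-transferred, cells incubated at 37 °C for at least 48 hr. Growth read as ATP-dependent luminescence (CellTiter-Glo, 30 min at RT).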
Starred values were filed as active, the others as inactive; [ ] = remark or other dose. An excerpt weighted towards active compounds, which were near 19% of everything screened. Unless noted, the call rests on the fitted dose curve; in most records, active means well fitted curve in the direction sought with a large enough effect; inconclusive means small, poorly fitted or top-dose-only effect, or another doubt; inactive means no such curve, though single readings can be large; an effect the other way counts as inactive or inconclusive. On the % scale 0 is the no-effect control and ±100 the full control effect.

Screening Cc1ccc(-c2nnn(CC(=O)N(Cc3ccco3)C(C(=O)NC(C)(C)C)c3ccc(C)o3)n2)o1 (stereo not given) returned Giardia kill 28, TDP1 block 5%, TDP1 cell CPT 16µM*, ELG1 DNA repair -8%, IL1B secr inh -23 and TDP1 cell noCPT 21µM*.
`COc1ccc(/C=C/C(=O)OCc2csc(-c3ccccc3)n2)cc1OC` gave Giardia kill -4, TDP1 block -5%, TDP1 cell CPT -16%, ELG1 DNA repair inconclusive, IL1B secr inh 18 and TDP1 cell noCPT -22%.
Screening COc1ccc(C(C(=O)NC2CCCCC2)n2c(=O)c(-c3cc4ccccc4[nH]3)nc3ccccc32)cc1 (stereo not given) returned TDP1 cell CPT inconclusive, IL1B secr inh 27 and TDP1 cell noCPT 15µM*.
CNc1ccc(C=C2C=CC=C2)cc1 was read as TDP1 cell CPT 11µM* and TDP1 cell noCPT inconclusive.
`COC(=O)c1c(-c2cc(OC)c(OC)c(OC)c2)c2ccc(OCc3ccccn3)cc2c(=O)n1-c1ccc(N)cc1` gave TDP1 block 13%[56.1 µM].
Screening CC[N+]1=C(C)C(C)(C)c2cc(C)ccc21 returned Giardia kill 17, TDP1 block 8%, TDP1 cell CPT 8.2µM*, ELG1 DNA repair 13µM*, IL1B secr inh 0 and TDP1 cell noCPT 1.6µM*.
Screening CSCC[C@H](NC(=O)[C@H](CO)NC(=O)[C@H](Cc1ccc(O)cc1)NC(=O)[C@@H](N)CO)C(=O)N[C@@H](CCC(=O)O)C(=O)N[C@@H](Cc1cnc[nH]1)C(=O)N[C@@H](Cc1ccccc1)C(=O)N[C@@H](CCCNC(=N)N)C(=O)N[C@@H](Cc1c[nH]c2ccccc12)C(=O)NCC(=O)N[C@@H](CCCCN)C(=O)N1CCC[C@H]1C(=O)N[C@H](C(=O)NCC(=O)N[C@@H](CCCCN)C(=O)N[C@@H](CCCCN)C(=O)N[C@@H](CCCNC(=N)N)C(=O)N[C@@H](CCCNC(=N)N)C(=O)N1CCC[C@H]1C(=O)N[C@H](C(=O)N[C@@H](CCCCN)C(=O)N[C@H](C(=O)N[C@@H](Cc1ccc(O)cc1)C(=O)N1CCC[C@H]1C(=O)O)C(C)C)C(C)C)C(C)C returned TDP1 block 13%.
Screening COc1cc2c(cc1OC)C(c1oc(-c3ccc(-c4cc(Cl)ccc4Cl)o3)cc1C)=NCC2 returned TDP1 cell CPT 1µM* and TDP1 cell noCPT 0.35µM*.
`CCc1nc2c(OCCC3CCCCC3)cccn2c1N(C)C(=O)C(C)C` gave TDP1 cell CPT 13µM*, IL1B secr inh inconclusive and TDP1 cell noCPT inconclusive.
COc1ccc(C(CNC(=O)COc2ccc(C)c(C)c2)N2CCCCC2)cc1 (stereo not given) was read as Giardia kill 13, TDP1 block 2%, TDP1 cell CPT 23µM*, ELG1 DNA repair -1%, IL1B secr inh 4 and TDP1 cell noCPT inconclusive.
`Cn1nnnc1SCC(=O)NC(=O)Cc1ccccc1` gave Giardia kill 3, TDP1 block 2%, TDP1 cell CPT 12µM*, ELG1 DNA repair -5%, IL1B secr inh 41 and TDP1 cell noCPT 6.5µM*.
O=C(NCCN1CCOCC1)c1cnn(-c2nccc(-c3ccccc3F)n2)c1C1CC1 was read as TDP1 cell CPT 7%[9.04 µM] and TDP1 cell noCPT -10%.
CCCOc1ccc(F)cc1-c1cc(C(=O)NCc2ccco2)[nH]n1 was read as TDP1 cell CPT inconclusive, IL1B secr inh -17 and TDP1 cell noCPT inconclusive.
`COc1ccc2c3n(nc2c1)CCN=C3c1cc(Cl)c(N)c(Cl)c1` gave Giardia kill 10, TDP1 block 6%, TDP1 cell CPT inconclusive, ELG1 DNA repair inconclusive, IL1B secr inh inconclusive and TDP1 cell noCPT 16µM*.
CC(=O)N1c2ccc(S(=O)(=O)NCCC(=O)Nc3ncccc3C)cc2CC1C (stereo not given) was read as Giardia kill -9, TDP1 block 4%, TDP1 cell CPT -17%, ELG1 DNA repair 11%, IL1B secr inh 13 and TDP1 cell noCPT 18%.
Screening Cn1c(=O)c2c(-c3ccc(Cl)cc3)n(Cc3ccccc3)cc2n(C)c1=O returned TDP1 block -2%.
For CC(NC(=O)c1cnccn1)c1ccc(S(N)(=O)=O)cc1 (stereo not given) the results were Giardia kill 12, TDP1 block 4%, TDP1 cell CPT inconclusive, ELG1 DNA repair 0%, IL1B secr inh 0 and TDP1 cell noCPT inconclusive.
For O=C(NNc1ccc(O)cc1)c1ccc(Br)cc1 the results were Giardia kill -11, TDP1 block 6%, TDP1 cell CPT 21µM*, ELG1 DNA repair 5.8µM*, IL1B secr inh 31 and TDP1 cell noCPT 12µM*.
COc1ccc(C2(C(=O)c3ccccc3)C(=O)c3ccccc3C2=O)cc1 was read as Giardia kill -24, TDP1 cell CPT inconclusive, ELG1 DNA repair inconclusive, IL1B secr inh 12 and TDP1 cell noCPT -15%.
CCc1nnc(NC(=O)CCC(=O)N2CCN(CCc3ccccc3)CC2)s1 was read as Giardia kill 8, TDP1 block 3%, TDP1 cell CPT -1%, ELG1 DNA repair 0%, IL1B secr inh 23 and TDP1 cell noCPT 1%.
Screening c1cncc(-c2nc(NCc3ccc4c(c3)OCO4)c3ccccc3n2)c1 returned Giardia kill -19, TDP1 block 5%, TDP1 cell CPT inconclusive, ELG1 DNA repair 21µM*, IL1B secr inh -5 and TDP1 cell noCPT 21µM*.
For COCCn1c(=O)c(-c2ccc(OC)cc2)nc2cnc(Nc3cccc(OC)c3)nc21 the results were TDP1 cell CPT 4% and TDP1 cell noCPT -19%.
`CCCn1c(-c2cccs2)nc2ccccc21` gave Giardia kill -6, TDP1 block -1%, TDP1 cell CPT -25%, ELG1 DNA repair inconclusive, IL1B secr inh -21 and TDP1 cell noCPT -30%.
Cc1ccccc1-n1c(=O)c2c3c(sc2n2cnnc12)CCCC3 was read as TDP1 cell CPT 15µM* and TDP1 cell noCPT 16µM*.
CCOC(=O)C(Oc1ccc(=O)n(-c2ccccc2)n1)C(C)=O (stereo not given) was read as Giardia kill -9, TDP1 block -8%, TDP1 cell CPT -10%, ELG1 DNA repair 6%, IL1B secr inh -5 and TDP1 cell noCPT -10%.
